Reference: PubChem BioAssay (NCATS)
Records with an inconclusive call do not appear. Calls of active or inactive are those of the source. Unless noted, the call rests on the fitted dose curve; in most records, active means well fitted curve in the direction sought with a large enough effect; inconclusive means small, poorly fitted or top-dose-only effect, or another doubt; inactive means no such curve, though single readings can be large; an effect the other way counts as inactive or inconclusive.

Columns and labels:
[1] = biological target: Ubiquitin carboxyl-terminal hydrolase 1 (Homo sapiens) (UniProt O94782); assay: Inhibitors of USP1/UAF1: Pilot qHTS (AID 504865);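 further: rhodamine fluorescence freed from ubiquitin-rhodamine substrate followed over time; top concentration of the series differs between compounds; on the % scale 0 is the no-effect control and ±100 the full control effect; nearly all actives have a fitted effect of over 35% in size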
Chain of Ubiquitin carboxyl-terminal hydrolase 1 (Homo sapiens) (O94782 whole entry, looked up): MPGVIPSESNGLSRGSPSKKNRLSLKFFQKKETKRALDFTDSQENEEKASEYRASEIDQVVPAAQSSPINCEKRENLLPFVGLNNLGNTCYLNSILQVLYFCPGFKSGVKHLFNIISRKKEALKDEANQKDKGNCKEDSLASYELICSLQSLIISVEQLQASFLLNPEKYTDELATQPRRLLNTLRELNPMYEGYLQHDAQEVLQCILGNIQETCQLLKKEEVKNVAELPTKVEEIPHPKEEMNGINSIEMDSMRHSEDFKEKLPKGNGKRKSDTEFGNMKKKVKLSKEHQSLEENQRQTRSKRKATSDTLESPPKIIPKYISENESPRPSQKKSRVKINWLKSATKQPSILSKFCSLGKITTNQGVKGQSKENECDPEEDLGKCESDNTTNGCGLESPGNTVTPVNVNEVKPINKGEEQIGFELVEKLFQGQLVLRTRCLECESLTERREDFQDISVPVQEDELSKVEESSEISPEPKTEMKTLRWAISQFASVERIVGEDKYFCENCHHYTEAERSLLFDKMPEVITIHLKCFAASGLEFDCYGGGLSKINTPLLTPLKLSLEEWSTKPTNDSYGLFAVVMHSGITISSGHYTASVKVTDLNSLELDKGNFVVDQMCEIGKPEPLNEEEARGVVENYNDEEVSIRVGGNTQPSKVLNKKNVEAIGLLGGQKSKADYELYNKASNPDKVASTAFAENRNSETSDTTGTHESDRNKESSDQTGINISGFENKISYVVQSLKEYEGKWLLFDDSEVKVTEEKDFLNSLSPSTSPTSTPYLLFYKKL
Method in brief: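 Enzyme-free wells gave the negative control, while test wells held 1nM USP1/UAF1 preincubated with compound for 15 min at room temperature. Ub-Rho at 150nM final started the reaction, and fluorescence at 480/540 nm was recorded kinetically.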

[2] = biological target: Luciferin 4-monooxygenase (Photinus pyralis) (UniProt P08659); assay: Biochemical firefly luciferase enzyme assay for NPC (AID 624030);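 further: purified P. pyralis luciferase at 10 nM with luciferin and ATP substrate; 0% = DMSO and -100% = full luciferase inhibition by PTC124 control; nearly all actives have a fitted effect of over 70% in size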
Chain of Luciferin 4-monooxygenase (Photinus pyralis) (P08659 whole entry, looked up): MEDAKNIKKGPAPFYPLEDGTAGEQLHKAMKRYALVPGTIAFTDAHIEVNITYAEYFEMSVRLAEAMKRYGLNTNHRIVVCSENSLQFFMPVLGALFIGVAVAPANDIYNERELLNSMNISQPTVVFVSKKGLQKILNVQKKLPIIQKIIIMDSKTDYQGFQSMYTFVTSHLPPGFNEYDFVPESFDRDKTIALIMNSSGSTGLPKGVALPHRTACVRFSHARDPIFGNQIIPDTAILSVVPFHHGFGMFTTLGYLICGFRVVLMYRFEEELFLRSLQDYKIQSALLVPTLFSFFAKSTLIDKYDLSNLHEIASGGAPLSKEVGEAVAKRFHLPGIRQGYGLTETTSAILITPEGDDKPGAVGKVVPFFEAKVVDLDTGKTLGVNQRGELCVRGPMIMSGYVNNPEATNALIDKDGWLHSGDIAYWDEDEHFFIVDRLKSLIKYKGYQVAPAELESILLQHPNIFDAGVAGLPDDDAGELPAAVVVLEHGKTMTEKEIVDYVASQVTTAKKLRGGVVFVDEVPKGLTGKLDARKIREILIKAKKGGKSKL
Method in brief: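 Counter-screen for direct inhibition of the luciferase enzyme by approved-drug library compounds, run at 10 nM enzyme in 50 mM Tris acetate (final). Luminescence was read within 5 min of enzyme-buffer addition and normalized to PTC124 versus DMSO (0%).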

[3] = S16 Schwann cell PMP22 intronic element firefly luciferase assay (AID 624032);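 further: plate controls were DMSO for no effect and PTC124 positive control mean for full effect; nearly all actives have a fitted effect of over 30% in size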
Method in brief: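 Rat S16 Schwann cells stably carrying a PMP22 intronic element-driven Fluc reporter were seeded overnight, then exposed to compounds for 24 h at 37 °C. Luminescence was normalized to PTC124 (positive control) and DMSO (0% activity).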

[4] = Primary qHTS for inhibitors of SARS-S pseudo-typed particle cell entry (AID 1479145; calls by dose curve; further: on the % scale 0 is the no-effect control and ±100 the full control effect; nearly all actives have a fitted effect of over 45% in size); details: outcome: dose series up to 57.1 µM unless noted
[5] = Primary qHTS for Huh7 cytotoxicity: counterscreen for inhibitors of MERS-S pseudotyped particle cell entry (AID 1479147; calls by dose curve; further: on the % scale 0 is the no-effect control and ±100 the full control effect); details: outcome: dose series up to 57.1 µM unless noted
[6] = Primary qHTS for inhibitors of MERS-S pseudo-typed particle cell entry (AID 1479149; calls by dose curve; further: nearly all actives have a fitted effect of over 60% in size); details: outcome: dose series up to 57.1 µM unless noted
[7] = Primary qHTS for Vero E6 cytotoxicity: counterscreen for inhibitors of SARS-S pseudo-typed particle cell entry (AID 1479150; calls by dose curve); details: outcome: dose series up to 57.1 µM unless noted
[8] = biological target: Cytochrome P450 2D6 (Homo sapiens) (UniProt P10635); assay: Cytochrome P450 family 2 subfamily D member 6 (CYP2D6) small molecule antagonists: luciferase biochemical (cell-free) qHTS assay (AID 1645840; active means well fitted curve in the direction sought with a large enough effect in the repeat runs; an effect the other way counts as inactive or inconclusive; further: on the % scale 0 is the no-effect control and ±100 the full control effect; nearly all actives have a fitted effect of over 55% in size)
Chain of Cytochrome P450 2D6 (Homo sapiens) (P10635 whole entry, looked up): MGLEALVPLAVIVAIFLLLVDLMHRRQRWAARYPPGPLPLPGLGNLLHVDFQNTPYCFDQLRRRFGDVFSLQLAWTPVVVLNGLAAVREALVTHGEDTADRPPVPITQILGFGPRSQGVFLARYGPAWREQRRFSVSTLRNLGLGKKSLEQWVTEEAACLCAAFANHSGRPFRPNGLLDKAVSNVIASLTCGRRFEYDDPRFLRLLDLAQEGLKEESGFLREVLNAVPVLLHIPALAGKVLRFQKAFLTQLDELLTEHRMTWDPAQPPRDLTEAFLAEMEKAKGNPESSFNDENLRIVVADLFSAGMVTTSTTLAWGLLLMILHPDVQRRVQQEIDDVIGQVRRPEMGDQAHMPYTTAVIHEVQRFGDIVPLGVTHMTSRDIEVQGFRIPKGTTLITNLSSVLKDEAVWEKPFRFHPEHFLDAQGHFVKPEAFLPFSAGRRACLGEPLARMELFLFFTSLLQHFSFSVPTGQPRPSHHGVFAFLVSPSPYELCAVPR
Method in brief: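 P450-Glo luminescent screen: recombinant CYP2D6 enzyme–proluciferin substrate mix preincubated with compound 10 min at room temperature, then NADPH regeneration added for 1 h at room temperature. Detection reagent added for 20 min; luciferin light read as relative luminescence units.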

[9] = biological target: Cytochrome P450 2C9 (Homo sapiens) (UniProt P11712); assay: Cytochrome P450 family 2 subfamily C member 9 (CYP2C9) small molecule antagonists: luciferase biochemical (cell-free) qHTS assay (AID 1645842; active means well fitted curve in the direction sought with a large enough effect in the repeat runs; an effect the other way counts as inactive or inconclusive; further: on the % scale 0 is the no-effect control and ±100 the full control effect; nearly all actives have a fitted effect of over 55% in size)
Chain of Cytochrome P450 2C9 (Homo sapiens) (P11712 whole entry, looked up): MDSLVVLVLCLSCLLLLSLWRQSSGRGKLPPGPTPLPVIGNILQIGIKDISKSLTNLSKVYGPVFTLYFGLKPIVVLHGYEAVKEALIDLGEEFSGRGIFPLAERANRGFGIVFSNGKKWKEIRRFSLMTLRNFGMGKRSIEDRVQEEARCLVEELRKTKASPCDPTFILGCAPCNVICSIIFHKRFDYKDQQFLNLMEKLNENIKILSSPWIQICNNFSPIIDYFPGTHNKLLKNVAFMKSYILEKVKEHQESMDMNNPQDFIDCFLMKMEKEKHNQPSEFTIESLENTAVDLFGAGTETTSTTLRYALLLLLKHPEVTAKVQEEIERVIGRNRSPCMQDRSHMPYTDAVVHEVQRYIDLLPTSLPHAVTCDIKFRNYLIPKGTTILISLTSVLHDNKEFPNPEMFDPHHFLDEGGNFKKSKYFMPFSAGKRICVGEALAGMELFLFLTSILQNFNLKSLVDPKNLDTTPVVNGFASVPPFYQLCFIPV
Method in brief: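 Luminescence, after 20 min with luciferin detection reagent, reflected CYP2C9 turnover during a 1 h NADPH-driven reaction at 37C. Enzyme-substrate mix contained 0.4% bovine serum albumin and was preincubated with compound 10 min at room temperature.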

[10] = Cytotoxicity counterscreen for inhibitors of SARS-CoV-2 cell entry (AID 1645845; calls by dose curve; further: nearly all actives have a fitted effect of over 50% in size); details: outcome: dose series up to 57.1 µM unless noted
Method in brief: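 Expi293F/hACE2 cells seeded overnight; cpd pin-transferred in DMSO, 1 h preincubation, + media, 48 h 37 C 5% CO2; ATPLite 1step luminescence; normalized to cells and no cells.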

[11] = biological target: Glutathione peroxidase 1 (Homo sapiens) (UniProt P07203); assay: Primary qHTS Assay for Inhibitors of Recombinant Selenoprotein Glutathione Peroxidase 1 (GPX1) (AID 1845191); further: on the % scale 0 is the no-effect control and ±100 the full control effect; nearly all actives have a fitted effect of over 65% in size
Chain of Glutathione peroxidase 1 (Homo sapiens) (P07203 whole entry, looked up): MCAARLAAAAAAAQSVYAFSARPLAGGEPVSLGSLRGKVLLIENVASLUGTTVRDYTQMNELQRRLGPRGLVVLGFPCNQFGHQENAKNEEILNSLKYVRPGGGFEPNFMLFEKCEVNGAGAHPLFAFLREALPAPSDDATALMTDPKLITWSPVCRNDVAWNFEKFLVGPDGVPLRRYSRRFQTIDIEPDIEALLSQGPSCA
Method in brief: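 Recombinant GPX1 (10 nM final) was preincubated with compound for 30 min at room temperature, then reacted with 1 mM GSH, 0.5 mM CHP, 0.5 mM NADPH and 100 nM glutathione reductase; NADPH fluorescence (340/450 nm) was read at 0 and 15 min.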

[12] = biological target: Phospholipid hydroperoxide glutathione peroxidase GPX4 (Homo sapiens) (UniProt P36969); assay: Primary qHTS Assay for Inhibitors of Recombinant Selenoprotein Glutathione Peroxidase 4 (GPX4) (AID 1845192); further: on the % scale 0 is the no-effect control and ±100 the full control effect; nearly all actives have a fitted effect of over 65% in size
Chain of Phospholipid hydroperoxide glutathione peroxidase GPX4 (Homo sapiens) (P36969 whole entry, looked up): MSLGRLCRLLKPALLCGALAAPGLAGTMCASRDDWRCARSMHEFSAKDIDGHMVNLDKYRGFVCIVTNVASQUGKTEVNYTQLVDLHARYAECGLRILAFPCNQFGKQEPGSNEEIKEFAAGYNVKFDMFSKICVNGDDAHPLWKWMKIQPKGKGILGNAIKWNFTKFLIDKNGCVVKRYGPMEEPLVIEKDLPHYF
Method in brief: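 GR-coupled readout: 100 nM GR, 1 mM GSH, 0.5 mM NADPH; NADPH fluorescence (ex 340/em 450 nm) read at t=0 and after 15 min RT. GPX4 200 nM, preincubated 30 min with compound; substrate 0.5 mM CHP.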

[13] = qHTS profiling for inhibitors of Plasmodium falciparum proliferation (AID 504749);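 further: 0% = DMSO vehicle and full inhibition = artemisinin control; nearly all actives have a fitted effect of over 60% in size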; details: P. falciparum in erythrocytes, SYBR Green DNA, 72 h, at 28.7 µM (top of the series)
Method in brief: (§1)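 P. falciparum-infected erythrocytes (0.3% parasitemia, 2.5% hematocrit final) were exposed to compounds for 72 h at 37 C in 5% CO2, then lysed with SYBR Green buffer overnight at room temperature; parasite DNA fluorescence was normalized to artemisinin and DMSO controls.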

3D7 = assay: as above; details: P. falciparum in erythrocytes, SYBR Green DNA, 72 h; series mostly up to 28.7 µM
Method in brief: as §1

7G8 = assay: as above; details: P. falciparum in erythrocytes, SYBR Green DNA, 72 h; series mostly up to 12.8 µM
Method in brief: as §1

AA1029 = assay: as above; details: P. falciparum in erythrocytes, SYBR Green DNA, 72 h; series mostly up to 28.7 µM
Method in brief: as §1

AS120 = assay: as above; details: P. falciparum in erythrocytes, SYBR Green DNA, 72 h; series mostly up to 28.7 µM
Method in brief: as §1

ATS189 = assay: as above; details: P. falciparum in erythrocytes, SYBR Green DNA, 72 h; series mostly up to 28.7 µM
Method in brief: as §1

ATS95 = assay: as above; details: P. falciparum in erythrocytes, SYBR Green DNA, 72 h; series mostly up to 28.7 µM
Method in brief: as §1

C2A = assay: as above; details: P. falciparum in erythrocytes, SYBR Green DNA, 72 h; series mostly up to 28.7 µM
Method in brief: as §1

CP185 = assay: as above; details: P. falciparum in erythrocytes, SYBR Green DNA, 72 h; series mostly up to 28.7 µM
Method in brief: as §1

CP191 = assay: as above; details: P. falciparum in erythrocytes, SYBR Green DNA, 72 h; series mostly up to 28.7 µM
Method in brief: as §1

CP192 = assay: as above; details: P. falciparum in erythrocytes, SYBR Green DNA, 72 h; series mostly up to 28.7 µM
Method in brief: as §1

CP194 = assay: as above; details: P. falciparum in erythrocytes, SYBR Green DNA, 72 h; series mostly up to 28.7 µM
Method in brief: as §1

CP201 = assay: as above; details: P. falciparum in erythrocytes, SYBR Green DNA, 72 h; series mostly up to 28.7 µM
Method in brief: as §1

CP203 = assay: as above; details: P. falciparum in erythrocytes, SYBR Green DNA, 72 h; series mostly up to 28.7 µM
Method in brief: as §1

CP211 = assay: as above; details: P. falciparum in erythrocytes, SYBR Green DNA, 72 h; series mostly up to 28.7 µM
Method in brief: as §1

CP215 = assay: as above; details: P. falciparum in erythrocytes, SYBR Green DNA, 72 h; series mostly up to 28.7 µM
Method in brief: as §1

CP217 = assay: as above; details: P. falciparum in erythrocytes, SYBR Green DNA, 72 h; series mostly up to 28.7 µM
Method in brief: as §1

CP237 = assay: as above; details: P. falciparum in erythrocytes, SYBR Green DNA, 72 h; series mostly up to 28.7 µM
Method in brief: as §1

CP238 = assay: as above; details: P. falciparum in erythrocytes, SYBR Green DNA, 72 h; series mostly up to 28.7 µM
Method in brief: as §1

CP247 = assay: as above; details: P. falciparum in erythrocytes, SYBR Green DNA, 72 h; series mostly up to 28.7 µM
Method in brief: as §1

CP250 = assay: as above; details: P. falciparum in erythrocytes, SYBR Green DNA, 72 h; series mostly up to 12.8 µM
Method in brief: as §1

CP252 = assay: as above; details: P. falciparum in erythrocytes, SYBR Green DNA, 72 h; series mostly up to 12.8 µM
Method in brief: as §1

CP256 = assay: as above; details: P. falciparum in erythrocytes, SYBR Green DNA, 72 h; series mostly up to 28.7 µM
Method in brief: as §1

CNC(C)[C@@H](O)c1ccc(O)cc1 (stereo partly specified)
inactive: Potency [1] | Potency [2] | Potency [3] | Potency [4] | Potency [5] | Potency [6] | Potency [7] | Potency [8] | Potency [9] | Potency [10] | Potency [11] | Potency [12] | activity, negative = inhibition ([13]; parasite line A) 1.09% | activity, negative = inhibition ([13]; parasite line B) 3.21% | Potency (3D7) | Potency (7G8) | Potency (AA1029) | Potency (AS120) | Potency (ATS189) | Potency (ATS95) | Potency (C2A) | Potency (CP185) | Potency (CP191) | Potency (CP192) | Potency (CP194) | Potency (CP201) | Potency (CP203) | Potency (CP211) | Potency (CP215) | Potency (CP217) | Potency (CP237) | Potency (CP238) | Potency (CP247) | Potency (CP250) | Potency (CP252) | Potency (CP256)
